Test results from PubChem BioAssay.
Active and inactive are the calls of the source. Unless noted, no rule for the calls is given here.

Experiments:
[1] = A549 cell viability effects, profiling panel, calcein-AM fluorescence, 48 h, basal (AID 1162); details: higher = more signal; also: test concentration not given here
[2] = adipocyte viability effects, profiling panel, cell-based, 3T3-L1 adipocytes, calcein-AM fluorescence, 48 h, basal (AID 1163); details: 3T3-L1 adipocytes viability, higher = more signal; also: test concentration not given here
[3] = HepG2 cell viability effects, profiling panel, calcein-AM fluorescence, 48 h, basal (AID 1164); details: higher = more signal; also: test concentration not given here
[4] = MM1S cell viability effects, profiling panel, calcein-AM fluorescence, 48 h, basal (AID 1165); details: higher = more signal;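 also: viability of MM1S multiple myeloma cells under basal unstimulated conditions; test concentration not given here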
[5] = basal RPMI8226 viability, no added stimulus, profiling panel, cell-based, calcein-AM fluorescence, 48 h, PK04 Diversity Set (AID 1166); details: RPMI8226 myeloma viability, higher = more signal;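 also: cells grown under basal conditions without added stimulus; test concentration not given here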
[6] = basal HepG2 mitochondrial membrane potential changes, profiling panel, cell-based, JC-1 fluorescence, 24 h, 100 nL compound (AID 1167); details: higher = more signal; also: test concentration not given here
[7] = basal 3T3-L1 adipocyte mitochondrial potential changes, profiling panel, cell-based, JC-1 fluorescence, 3T3-L1 adipocytes, 24 h, 100 nL compound (AID 1168); details: JC-1 mitochondrial fluorescence, higher = more signal, called active from +8 up or from −8 down; also: test concentration not given here
[8] = basal RPMI8226 mitochondrial membrane potential changes, profiling panel, cell-based, JC-1 fluorescence, 24 h, 100 nL compound (AID 1169); details: RPMI8226 myeloma, JC-1 mitochondrial potential fluorescence, higher = more signal; also: test concentration not given here
[9] = basal MM1S mitochondrial membrane potential changes, profiling panel, cell-based, JC-1 fluorescence, 24 h, 100 nL compound (AID 1170); details: higher = more signal; also: test concentration not given here
[10] = A549 lung cancer cell viability effects, profiling panel, resazurin fluorescence, 24 h, PK04 Diversity Set (AID 1171); details: higher = more signal, called active from +8 up or from −8 down; also: test concentration not given here
[11] = HepG2 liver cancer cell viability effects, profiling panel, resazurin fluorescence, 24 h, PK04 Diversity Set (AID 1172); details: higher = more signal; also: test concentration not given here
[12] = basal S. cerevisiae growth modulation, no modifier, primary screen, OD600, strain BY4716, 24 h, basal condition (AID 1173); details: OD600, 24 h, higher = more signal, called active from +8 up or from −8 down
[13] = MM1S myeloma cell viability, profiling panel, resazurin fluorescence, basal, 24 h, PK04 Diversity Set (AID 1174); details: higher = more signal, called active from +8 up or from −8 down;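 also: MM1S multiple myeloma cell line; test concentration not given here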
[14] = target: Dihydroorotate dehydrogenase (quinone), mitochondrial (Plasmodium falciparum (isolate 3D7)) (UniProt Q08210); assay: PfDHODH enzyme inhibitors, primary screen, biochemical, C-terminal His tag, absorbance 600 nm (AID 1175); details: DCIP absorbance 600 nm, higher = more signal, called active from +8 up or from −8 down;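 also: recombinant parasite enzyme with a five histidine tag at its C terminus; test concentration not given here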
Dihydroorotate dehydrogenase (quinone), mitochondrial (Plasmodium falciparum (isolate 3D7)), sequence (Q08210 whole entry, looked up): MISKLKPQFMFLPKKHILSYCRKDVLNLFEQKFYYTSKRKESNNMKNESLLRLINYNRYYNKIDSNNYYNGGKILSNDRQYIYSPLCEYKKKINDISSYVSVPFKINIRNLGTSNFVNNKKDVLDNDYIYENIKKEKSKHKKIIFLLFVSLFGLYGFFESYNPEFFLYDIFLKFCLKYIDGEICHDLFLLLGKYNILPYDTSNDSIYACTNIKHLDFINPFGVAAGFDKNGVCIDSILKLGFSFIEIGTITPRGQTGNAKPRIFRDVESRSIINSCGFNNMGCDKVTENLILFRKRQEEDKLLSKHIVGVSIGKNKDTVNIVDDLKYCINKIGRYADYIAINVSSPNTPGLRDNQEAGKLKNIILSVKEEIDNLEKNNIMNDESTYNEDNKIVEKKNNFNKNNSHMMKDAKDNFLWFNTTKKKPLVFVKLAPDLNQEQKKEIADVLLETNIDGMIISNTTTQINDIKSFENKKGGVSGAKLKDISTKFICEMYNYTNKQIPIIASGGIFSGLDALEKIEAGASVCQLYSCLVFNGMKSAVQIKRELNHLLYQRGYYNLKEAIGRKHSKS

[15] = P. aeruginosa biofilm formation inhibitors, primary screen, strain PAO1, LB-PBS medium, absorbance 600 nm (AID 1176); also: test concentration not given here; details: P. aeruginosa PAO1 growth/biofilm, A600, 12 h; higher = more signal
[16] = S. cerevisiae RM11-1a growth modifiers, primary screen, strain RM11-1a, OD600, basal, 24 h (AID 1177); details: OD600, 24 h, higher = more signal, called active from +8 up or from −8 down;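 also: cultures grown under basal conditions with no added stressor; test concentration not given here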
[17] = E. coli acrAB mutant growth effects, primary screen, E. coli filamentation inducers, strain DRC39, OD650, 24 h (AID 1178); details: higher = more signal, called active from +8 up or from −8 down;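 also: growth measured as culture turbidity by optical density at 650 nm; test concentration not given here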
[18] = E. coli acrAB mutant growth effects, primary screen, E. coli filamentation inducers, strain DRC39, OD650, 48 h (AID 1179);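 also: screen aims at cell division blockers that make cells filament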; details: E. coli DRC39 delta-acrAB growth, higher = more signal, called active from +8 up or from −8 down
[19] = RPMI8226 myeloma cell viability, profiling panel, resazurin fluorescence, basal, 24 h, PK04 Diversity Set (AID 1180); details: higher = more signal;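 also: RPMI8826 multiple myeloma cell line at 5000 cells per well; test concentration not given here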
[20] = target: E3 ubiquitin-protein ligase XIAP (Homo sapiens) (UniProt P98170); assay: XIAP binders, primary screen, biophysical, small-molecule microarray, fluorescence 635 nm (AID 1181); details: small-molecule microarray binding, higher = more signal;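 also: score merges 667 nm emission and signal to noise over triplicate slides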
E3 ubiquitin-protein ligase XIAP (Homo sapiens), sequence (P98170 whole entry, looked up): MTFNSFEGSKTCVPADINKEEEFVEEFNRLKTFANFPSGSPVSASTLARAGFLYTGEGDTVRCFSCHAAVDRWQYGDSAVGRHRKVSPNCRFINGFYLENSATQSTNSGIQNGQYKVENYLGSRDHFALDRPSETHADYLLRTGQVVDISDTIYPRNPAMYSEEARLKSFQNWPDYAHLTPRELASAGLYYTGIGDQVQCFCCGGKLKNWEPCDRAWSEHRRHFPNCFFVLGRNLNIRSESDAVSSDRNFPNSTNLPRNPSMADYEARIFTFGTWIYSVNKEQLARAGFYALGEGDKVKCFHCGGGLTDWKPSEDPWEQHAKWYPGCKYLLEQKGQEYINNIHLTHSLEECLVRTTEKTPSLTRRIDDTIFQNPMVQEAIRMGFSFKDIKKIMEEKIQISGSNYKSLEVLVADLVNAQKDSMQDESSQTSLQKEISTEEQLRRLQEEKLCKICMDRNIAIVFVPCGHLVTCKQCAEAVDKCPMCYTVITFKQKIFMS

| SMILES | z-score [1] | z-score [2] | z-score [3] | z-score [4] | z-score [5] | z-score [6] | z-score [7] | z-score [8] | z-score [9] | z-score [10] | z-score [11] | z-score [12] | z-score [13] | composite z-score [14] | z-score [15] | z-score [16] | z-score [17] | z-score [18] | z-score [19] | composite z-score [20] |
| --- | --- | --- | --- | --- | --- | --- | --- | --- | --- | --- | --- | --- | --- | --- | --- | --- | --- | --- | --- | --- |
| CCCC#C[Si](O[C@H](CC)c1cn([C@H](CO)Cc2ccccc2)nn1)(C(C)C)C(C)C | 0.0096 | -0.263 | 0.0341 | -1.21 | 0.0028 | -0.371 | 0.406 (inactive) | 0.78 | -0.752 | 0.401 (inactive) | 0.442 | -12.8 (active) | 0.11 (inactive) | 0.225 (inactive) | 0.0885 (inactive) | 0.852 (inactive) | -0.281 (inactive) | -0.154 (inactive) | 0.114 | -0.121 |
| O=C1[C@H]2C=C(Br)[C@H](C[C@@H]2c2ccccc2)[C@@]12CO2 | -1.18 | -0.559 | -0.675 | -2.95 | -2.49 | -1.69 | 0.0869 (inactive) | -0.323 | -0.609 | -0.541 (inactive) | -0.25 | -7.98 (inactive) | -0.727 (inactive) | 0.402 (inactive) | -0.14 (inactive) | -0.13 (inactive) | -1.29 (inactive) | -1.58 (inactive) | -0.579 | -0.228 |
| CCOC(=O)C[C@H]1[C@H](OC(=O)c2ccc(C(=O)c3ccccc3)cc2)[C@@H](NC(=O)c2ccc(-c3ccccc3)cc2)c2cc(OCCCO)ccc2N1C(=O)c1ccccc1 | -0.56 | 0.734 | 0.2 | -0.821 | 0.134 | 1 | -0.136 (inactive) | 0.884 | -0.117 | -0.31 (inactive) | -0.587 | -0.0317 (inactive) | -0.27 (inactive) | -0.972 (inactive) | 0.0429 (inactive) | -0.469 (inactive) | -0.486 (inactive) | -0.566 (inactive) | -0.387 | 0.0153 |
